Shown is part of a subset that was picked to be rich in hits.
STK33 kin inh: STK33 kinase inhibitors, primary screen, biochemical, luminescence, ADP-Glo, MBP substrate | Serine/threonine-protein kinase 33 (Homo sapiens), Q9BYT3 | inhibition, % at 12.5 µM | 27,000 tested, 0.44% active | AID 2322, 2010; in the data active = inhibition above about 20%; inconclusive = no clear call, values can overlap the other calls
Target sequence (Q9BYT3 whole entry, looked up): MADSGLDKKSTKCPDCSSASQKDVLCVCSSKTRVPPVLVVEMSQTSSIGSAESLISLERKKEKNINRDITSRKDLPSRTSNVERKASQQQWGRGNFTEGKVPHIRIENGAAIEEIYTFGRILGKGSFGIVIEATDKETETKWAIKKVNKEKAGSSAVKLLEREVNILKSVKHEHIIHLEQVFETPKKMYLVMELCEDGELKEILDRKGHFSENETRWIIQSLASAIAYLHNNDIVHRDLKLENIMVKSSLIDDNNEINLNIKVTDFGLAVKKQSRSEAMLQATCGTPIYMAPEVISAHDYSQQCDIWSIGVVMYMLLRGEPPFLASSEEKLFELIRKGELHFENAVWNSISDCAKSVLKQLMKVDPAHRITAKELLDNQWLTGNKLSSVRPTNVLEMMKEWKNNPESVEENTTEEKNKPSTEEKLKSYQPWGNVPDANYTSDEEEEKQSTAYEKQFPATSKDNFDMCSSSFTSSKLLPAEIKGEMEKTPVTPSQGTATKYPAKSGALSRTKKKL
NOMO-1 viab: NOMO-1 AML cell viability reduction, primary screen, STK33 inhibitor project, CellTiter-Glo luminescence; NOMO-1 AML viability, 72 h; inhibition, % (concentration not given with the values); 37,000 tested, 7.5% active; AID 2330, 2010; in the data active = inhibition above about 80%; inconclusive = no clear call, values can overlap the other calls
PD-1 reversal: activators reversing PD-1 mediated T-cell inhibition, primary screen, luminescence, primary human CD4 T cells, PD-L1 beads; CellTiter-Glo 96 h; activation, % (no concentration beside the values); 29,000 tested, under 10 active; call rule not given here;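 also: 0% = median vehicle wells and 100% = positive control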
Active calls of the source: *; u = inconclusive; x = no result shown.

SMILES	STK33 kin inh	NOMO-1 viab	PD-1 reversal
CCOc1ccc(Nc2nc3cc(C)ccc3cc2C)cc1	x	23.4	0.9
Cc1c(C(=O)Nc2sc3c(c2C(=O)NCc2ccco2)CCCC3)oc2ccccc12	-3.5	105.9*	-4.7
Cc1cc(O)c(C)c2c1Oc1c(C)c(O)cc(C)c1C(=O)O2	23.1*	37.6	0.8
COc1ccc(NC(=O)Cn2cnc3sc(-c4ccccc4)cc3c2=O)c([N+](=O)[O-])c1	2.4	0.1	x
Cc1cc2ncn(CC(O)COc3ccc4cc(Br)ccc4c3)c2cc1C (stereo not drawn)	-0.4	u	-4.8
C[C@@H]1CN([C@H](C)CO)C(=O)c2cccc(NC(=O)NC3CCCCC3)c2O[C@@H]1CN(C)Cc1ccc(C(=O)Nc2ccccc2N)cc1	x	127.1*	-0.6
C[C@@H]1CN([C@@H](C)CO)C(=O)c2cc(NC(=O)Nc3ccc(F)cc3)ccc2O[C@@H]1CN(C)Cc1ccc(C(=O)Nc2ccccc2N)cc1	x	u	-0.7
C[C@@H]1O[C@@H](O[C@@H]2[C@@H](O)[C@H](O)[C@@H](CO)O[C@H]2c2c(O)cc(O)c3c(=O)cc(-c4ccc(O)cc4)oc23)[C@H](O)[C@H](O)[C@H]1O	-7.5	x	x
C[C@@H]1CN([C@H](C)CO)C(=O)c2cccc(NC(=O)c3nc4ccccc4s3)c2O[C@H]1CN(C)Cc1ccc(C(=O)O)cc1	x	11.4	-1.5
Cc1ccc(C)c(NC(=O)CSc2nnnn2-c2ccc(C(=O)O)cc2)c1	0.8	12.6	-1.1
CC(=O)Nc1cccc(OCC(=O)N(C)c2ccccc2)c1	-1.5	4.0	0.9
O=C(CSc1nc2ccccc2nc1N1CCOCC1)NCc1ccc2c(c1)OCO2	x	9.8	0.7
S=C(NCc1ccccc1Cl)NC12CC3CC(CC(C3)C1)C2	3.9	114.5*	-9.1
COc1cccc(NC(=O)CSc2nc3ccccc3c(=O)n2-c2ccc(Br)cc2)c1	5.0	55.8	-0.4
Cc1ccc(C)c(NC(=O)c2ccc(OCC(=O)Nc3ccc(Cl)c(Cl)c3)cc2)c1	3.2	-4.6	x
Cn1c(SCC(=O)Nc2ccccc2C(F)(F)F)nnc1-c1ccco1	-0.5	-4.7	0.5
C[C@@H]1CN([C@H](C)CO)C(=O)Cc2cc(NS(=O)(=O)c3ccccc3)ccc2O[C@@H]1CN(C)Cc1ccc(Cl)c(Cl)c1	3.6	84.9*	-7.3
C[C@H](CO)N1C[C@H](C)[C@H](CN(C)Cc2ccncc2)Oc2ccc(NC(=O)Nc3ccc(C(F)(F)F)cc3)cc2C1=O	x	86.4*	-0.5
COc1ccc(NC(=O)c2cc(-c3ccccn3)nc3c(C)cc(C)cc23)c([N+](=O)[O-])c1	0.1	68.3	x
O=C1/C(=C/c2ccc3ccccc3c2)COc2ccccc21	6.5	113.0*	-20.3
C[C@H]1CN([C@@H](C)CO)C(=O)c2cccc(NC(=O)CCCCCC(=O)Nc3ccccc3N)c2O[C@H]1CN(C)Cc1ccc(C(F)(F)F)cc1	x	99.7*	-0.2
COc1ccc(NC(=O)CSc2nnc3c4c5c(sc4nc(-c4ccccc4)n23)CCC5)cc1	1.0	u	-4.9
COc1ccc(S(=O)(=O)Nc2ccc3c(c2)C(=O)N([C@H](C)CO)C[C@@H](C)[C@@H](CN(C)Cc2ccc(C(F)(F)F)cc2)O3)cc1	x	108.4*	-1.3
COC(=O)c1c(NC(=O)C2CC(=O)NN2Cc2ccccc2)sc2c1CCC2 (stereo not drawn)	11.1	43.6	-7.4
COc1ccc(-c2cc(=O)c3cc(OCC(=O)Nc4ccc(C)cc4C)ccc3o2)cc1	1.1	36.0	-0.3
SMILES	STK33 kin inh	NOMO-1 viab	PD-1 reversal
O=C(CSc1nnc(-c2ccncc2)o1)c1cc2ccccc2oc1=O	0.5	2.0	x
Cc1onc(-c2ccccc2)c1C(=O)NCCCn1ccnc1	0.1	3.5	0.8
Cc1ccc(NC(=O)CN(c2ccc(F)c(Cl)c2)S(C)(=O)=O)c(C)c1	-2.2	7.6	0.6
CN(C)C(=O)CSc1nc2sc3c(c2c(=O)[nH]1)CCCC3	-4.7	-24.8	1.7
O=C(O)c1cc(O)c2c(c1)C(=O)c1cc(O)cc(O)c1C2=O	4.2	-10.0	x
Cc1ccc(-c2noc(CN(C(C)C)S(=O)(=O)c3ccccc3)n2)cc1	-0.9	35.1	0.1
Cc1cc(C)c2nc(-c3ccccn3)cc(C(=O)NCCc3ccc(S(N)(=O)=O)cc3)c2c1	6.0	26.5	-1.1
C=CC1(C)C[C@H](OC(=O)C(C)CO)[C@H]2C(=C)C(=O)O[C@@H]2C1C(=C)CO (stereo partly drawn)	-5.9	115.5*	-7.7
Cc1ccc(Nc2nnc(-c3ccc(C)c(S(=O)(=O)NCC4CCCO4)c3)c3ccccc23)cc1 (stereo not drawn)	x	119.2*	-1.4
C[C@@H]1CN([C@H](C)CO)C(=O)c2cc(NC(=O)Nc3ccc4c(c3)OCO4)ccc2O[C@H]1CN(C)Cc1ccc(Cl)c(Cl)c1	x	49.1	1.2
O=C1C=CC(=C(c2ccc(O)cc2)c2ccc(O)cc2)C=C1	2.7	108.4*	x
COc1ccc(S(=O)(=O)N(C)C[C@H]2Oc3ccc(NC(=O)Nc4ccc(C(F)(F)F)cc4)cc3CC(=O)N([C@@H](C)CO)C[C@H]2C)cc1	0.9	50.7	-3.3
C[C@@H]1CN([C@@H](C)CO)C(=O)c2cc(NS(=O)(=O)c3ccccc3)ccc2O[C@H]1CN(C)Cc1ccc(C(=O)Nc2ccccc2N)cc1	x	37.8	-1.7
CC(Oc1ccc(Br)cc1)c1nc(-c2ccccn2)no1 (stereo not drawn)	-1.1	39.7	1.0
N#CC1=C(N)N2CCSC2=NC1(C(F)(F)F)C(F)(F)F	x	-13.9	-0.6
C[C@@H]1CN([C@@H](C)CO)C(=O)c2cc(NC(=O)NC3CCCCC3)ccc2O[C@@H]1CN(C)Cc1ccc(C(=O)Nc2ccccc2N)cc1	x	107.0*	-3.0
Cc1cc(C)c(S(=O)(=O)N(C)CC(=O)Nc2cccc(C)c2C)c(C)c1	-9.6	27.9	-2.0
COc1cccc2cc(C(=O)C3C(=O)C(=O)N(Cc4ccco4)C3c3ccc(F)cc3)oc12 (stereo not drawn)	1.0	10.0	x
CC1CC(=O)C2=C(C1)C1OC1C1(O)C2C(=O)c2cccc(O)c2C1O (stereo not drawn)	-2.3	x	x
O=C(CNC(=O)c1ccc([N+](=O)[O-])cc1)Nc1cccc(C(F)(F)F)c1	-4.5	-7.4	x
O=c1[nH]c2ccccc2c(=O)n1CCNCc1ccccc1	0.3	-6.2	1.2
Nc1nc(Cc2ccc(F)cc2F)no1	x	-0.3	0.8
CCn1c2ccccc2c2cc(CNCCc3ccc(Cl)cc3)ccc21	x	112.9*	-11.5
C[C@H]1CN([C@@H](C)CO)C(=O)Cc2cc(NC(=O)Cc3cn(C)c4ccccc34)ccc2O[C@H]1CN(C)Cc1ccc(C(F)(F)F)cc1	1.9	83.5*	x
O=S(=O)(NCc1cccnc1)c1ccc(C2CCCCC2)cc1	-2.2	54.8	x
C[C@H](CO)N1C[C@H](C)[C@H](CN(C)Cc2ccc(Cl)c(Cl)c2)Oc2c(NC(=O)Nc3ccc(C(F)(F)F)cc3)cccc2C1=O	x	94.3*	-1.5
COc1ccccc1NC(=O)NCCc1ccncc1	-2.5	18.8	0.1
